In PubChem BioAssay (NCI):
About 83,000 compounds went through this panel and 20% of them were active in at least one assay; those are over-represented in the sample as a whole.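 Note: values are percent growth. 100 is the growth of untreated cells, values between 100 and 0 indicate rising inhibition; between -100 and 0 indicates cell death.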 Active and inactive are the calls of the source. How the source made its calls: active means growth percent below 10; inactive means the rest.

Experiments:
Assay in all cases: NCI-60 one-dose screen, 48 h (100 = growth as untreated, 0 = no growth, -100 = all killed)
Details in all cases: 10 µM unless noted
[1] = tested on: T-47D breast
[2] = tested on: BT-549 breast
[3] = tested on: MDA-MB-435 melanoma
[4] = tested on: SW-620 colon
[5] = tested on: MCF7 breast
[6] = tested on: HCT-116 colon
[7] = tested on: HCC-2998 colon
[8] = tested on: KM12 colon

Measured: growth

COc1ccc2c(c1)N(CCO)C1=C(C(=O)OC1)C2c1cccc(F)c1 (stereo not given)
active: [3] -40.6% | [6] 4.87% | [7] 4.78%
inactive: [1] 56.7% | [2] 50% | [4] 26.9% | [5] 18.1% | [8] 15.5%

Oc1c(Br)cc(Br)c2ccc(Cn3cc(-c4ccc(C(F)(F)F)cc4)nn3)nc12
inactive: [1] 46.2% | [2] 72.6% | [3] 48.2% | [5] 27.9% | [7] 117% | [8] 104%
active: [4] -16.3% | [6] -0.0235%

COC1=CC(c2ccc[nH]2)=N/C1=C\c1[nH]c(C)c(CC(=O)OCc2ccccc2)c1CCC(=O)OCc1ccccc1
active: [1] -3.22% | [2] -31.6% | [3] -49.2% | [4] -30.9% | [5] 4.14% | [6] -68.9% | [7] -3.69% | [8] -38.9%

O=C1/C(=C/c2ccccc2Br)COc2ccc(O)cc21
inactive: [1] 83.7% | [2] 53.9% | [3] 40.9% | [4] 18.3% | [6] 18.6% | [7] 100% | [8] 23.9%
active: [5] 9.13%

Cn1ccnc1C(=O)/C=C/c1ccc(C(=O)Nc2ccc(Cl)cc2)cc1
inactive: [3] 23.8% | [5] 12.6%
active: [1] 9.37% | [2] -7.95% | [4] -46.8% | [6] -49% | [7] -10.1% | [8] -49.8%

O=C(O)c1cn(C2CC2)c2cc(N3CCN(C(=O)N(c4ccccc4)c4nc(-c5ccccc5)cs4)CC3)c(F)cc2c1=O
active: [2] -13% | [3] 8.3% | [5] 6.99% | [6] 5.04% | [8] 5.03%
inactive: [1] 11.4% | [4] 20.7% | [7] 16.5%

Nc1nc2ccccc2c2c1S(=O)(=O)c1ccc(Cl)cc1C2=O
active: [1] -0.213% | [4] 2.06% | [5] 9.68% | [6] 1.05%
inactive: [2] 24.3% | [3] 20.5% | [7] 41.5% | [8] 18.4%

O=C(Nc1ccc(OS(=O)(=O)c2ccc(F)cc2)cc1)C1CCCCCC1
inactive: [1] 81.4% | [2] 80.5% | [3] 97.3% | [4] 88.9% | [5] 92.1% | [6] 84.5% | [7] 78.9% | [8] 70.3%

CC(=O)n1nc(C(=O)OC(C)(C)c2ccccc2)c2ccccc21
inactive: [1] 86.3% | [2] 99.6% | [3] 92.1% | [4] 103% | [5] 94% | [6] 94.8% | [7] 98.2% | [8] 94.7%

COc1ccc(OC)c(-c2nc(SCC(=O)c3ccc(C#N)cc3)[nH]c(=O)c2C#N)c1
inactive: [1] 117% | [2] 99.4% | [3] 100% | [4] 98.6% | [5] 100% | [6] 95% | [7] 95.9% | [8] 91.8%

O=C(N/N=C/c1c(Cl)cccc1Cl)c1cccnc1Nc1cccc(C(F)(F)F)c1
inactive: [1] 15.7% | [2] 43% | [3] 36.2% | [4] 44.9% | [5] 23.2% | [6] 35.5% | [7] 72.2% | [8] 41.9%

CCOC(=O)c1cc2c(n1Cc1cc(OC)c(OC)c(OC)c1)-c1nc(N)sc1CCC2
inactive: [1] 43.3% | [2] 51.2% | [4] 43.4% | [5] 27.6% | [6] 34.1% | [7] 73.1% | [8] 30.8%
active: [3] -38.7%

OCCn1cc(-c2nc(-c3c[nH]c4ncccc34)cs2)c2cc(F)ccc21
inactive: [1] 35.2% | [2] 68.7% | [4] 57.9% | [5] 48.1% | [6] 62.4% | [7] 65.3% | [8] 28.4%
active: [3] 5.03%

CCC(=O)Oc1ccc(-c2ccccc2)cc1Br
inactive: [1] 101% | [2] 109% | [3] 109% | [4] 99.1% | [5] 93.6% | [6] 104% | [7] 112% | [8] 111%

CN(/C(N)=N/N=C/c1c2ccccc2cc2ccccc12)C1CCCCC1
active: [7] -69.9%
inactive: [1] 30.8% | [2] 67.7% | [3] 57.5% | [4] 58.6% | [5] 32.8% | [6] 15.9% | [8] 59.6%
